Assay outcomes: PubChem BioAssay, National Center for Advancing Translational Sciences (NCATS)
ELG1 DNA repair: qHTS screen for small molecules that inhibit ELG1-dependent DNA repair in human embryonic kidney (HEK293T) cells expressing luciferase-tagged ELG1; actives 2.3% (n = 330,000); HEK293T ELG1-luciferase reporter, luminescence, 16 h; DNA damage induced by 5-fluorouridine; Potency, µM (doses to about 46.1 µM), inactives show at the highest dose activity change, negative = inhibition, most hits filed as inhibitors; further: potency means the concentration at half of the fitted maximal effect; nearly all actives have a fitted effect of over 55% in size
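5-Fluorouridine DNA damage + compound/DMSO, 2,000 cells/well, 16 h, 37 °C/5% CO2. ONE-Glo, 30 min RT, luminescence. Readout = decrease in reporter signal.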
TSHR antag: Antagonists of the Thyroid Stimulating Hormone Receptor: HTS campaign; Thyrotropin receptor (Homo sapiens), P16473; TSHR-expressing cells, TSH-stimulated cAMP HTRF, 2 h; stronger effect = lower value; activity change, negative = inhibition, % at 11.5 µM; actives 0.2% (n = 330,000); AID 504810, 2011;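 active means activity change below a set negative limit, meaning inhibition stronger than a set level, cut at about -70% in these data; inconclusive means activity change between two set negative limits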
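Inhibition of cAMP made by TSHR-expressing cells under TSH stimulation (4nM final, EC80; 2 h, 37 deg C) is quantified with a one-step lysis HTRF kit, anti-cAMP cryptate versus cAMP-d2.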
FBPA coupling cs: qHTS Assay for Inhibitors of Fructose-1,6-bisphosphate Aldolase from Giardia Lamblia: Coupling assay counterscreen. actives 0.67% (n = 290,000). coupling enzyme system counterscreen, AmpLite Red fluorescence. activity change, negative = inhibition, % at 58.2 µM, hits read low; in the data active means activity change below about -30%
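Counterscreen of the coupled detection system alone, without aldolase: glyceraldehyde-3-phosphate coupling enzymes plus AmpLite Red readout. Compounds at 57.5 uM final, 10 min RT preincubation, 20 min RT reaction, fluorescence 525/598 nm.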
RORgamma inh: qHTS for inhibitors of ROR gamma transcriptional activity; Drosophila S2 Gal4-RORgamma UAS-luciferase reporter, 20 h; Potency, µM (titrated, usually from 53.6 µM), without a hit: top-dose activity change, negative = inhibition, most hits filed as inhibitors; AID 2551, 2010; actives 5.4% (n = 310,000); further: potency means the concentration at half of the fitted maximal effect; nearly all actives have a fitted effect of over 60% in size
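Drosophila Schneider cells stably carrying a metallothionein-driven Gal4 DBD–ROR gamma fusion and a UAS-Photinus luciferase reporter were exposed to compound for 1 hr, then induced with copper sulfate (700 uM final) for 20 hr at ambient temperature before luminescence reading.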
VP16 counter: VP16 counterscreen qHTS for inhibitors of ROR gamma transcriptional activity. Drosophila S2 Gal4-VP16 UAS-luciferase, luminescence, 20 h. Potency, µM (doses to about 53.6 µM), inactives show at the top dose activity, negative = inhibition, hits mostly inhibitors. actives 3.5% (n = 310,000);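 further: Gal4-VP16 expression switched on by copper sulfate through the metallothionein promoter; potency means the concentration at half of the fitted maximal effect; nearly all actives have a fitted effect of over 50% in size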
* = called active by the depositor; ? = inconclusive; / = no result given; [ ] = remark or other dose. The list is not random: actives were taken first. Their share in the collection is about 8%. Unless noted, the call rests on the fitted dose curve; in most records, active means well fitted curve in the direction sought with a large enough effect; inconclusive means small, poorly fitted or top-dose-only effect, or another doubt; inactive means no such curve, though single readings can be large; an effect the other way counts as inactive or inconclusive. On the % scale 0 is the no-effect control and ±100 the full control effect.

SMILES	ELG1 DNA repair	TSHR antag	FBPA coupling cs	RORgamma inh	VP16 counter
COc1ccc(/C=N/NC(=O)c2c(C)nc3ccc(Br)cn23)cc1OC	0%	2	1	5%	-19%
c1ccc(-n2ncc3c(NCc4cccnc4)ncnc32)cc1	?	-12	0	/	1.4µM*
Cc1ccc(OCC(=O)Nc2ccc(N3CCN(C(=O)c4ccc(C)cc4)CC3)cc2)cc1	?	-5	2	-10%	-4%
O=C(COC(=O)C1CC2C=CC1C2)Nc1ccc([N+](=O)[O-])cc1 (stereo not given)	?	-14	/	/	/
CCCCOc1cccc(C(=O)NC(=S)Nc2cccc(NC(=O)c3ccccc3Cl)c2)c1	-23%	15	-1	?	?
CCOc1ccc(NC(=S)N(CCOC)C(C)c2cccnc2)cc1 (stereo not given)	-4%	3	7	11µM*	-1%
O=C(O)c1ccc(/C=N/NC(=O)c2cc3ccccc3cc2O)cc1	-10%	-15	/	/	/
O=C(c1cc(-c2ccccn2)nc2c(Cl)cccc12)N1CCN(C(=O)C2CCCO2)CC1 (stereo not given)	-26%	3	3	-19%	-1%
Cc1ccc(C)n1NC(=O)c1cccc(Cl)c1	-8%	4	0	3%	-2%
COC(=O)C1=C(C)N(Cc2ccccc2)C(=S)N[C@H]1c1ccc(Br)cc1	-8%	19	-1	3.5µM*	13µM*
CC1Cc2ccccc2N1c1ncnc(N)c1[N+](=O)[O-] (stereo not given)	1.5µM*	-5	-2	4.5µM*	?
CSCCC(NS(=O)(=O)c1ccc2c(c1)OCCO2)C(=O)N(C)Cc1ccccc1F (stereo not given)	16µM*	-13	/	/	/
Cc1c(C(=O)NC(Cc2ccccc2)c2nc3ccccc3[nH]2)cccc1[N+](=O)[O-] (stereo not given)	11%	3	-8	-4%	3%
CCN(CC)Cc1nc2c(c(=O)[nH]1)C1(CCCCC1)Cc1ccccc1-2	-1%	-7	-3	11µM*	11µM*
Cc1ccc(C(=O)NNC(=O)Cn2ccc(C(F)(F)F)n2)o1	9%	15	/	/	/
COc1cccc(NC(=O)C(C)N2C(=O)c3ccccc3C2=O)c1 (stereo not given)	-4%	-13	1	-2%	-8%
O=C(Nc1cccc(Cl)c1)c1ccc(F)c(S(=O)(=O)NCc2cccs2)c1	?	-24	-1	15%	20µM*
Cc1cccc(N2CCN(CCCNC(=O)c3ccc(NC(=O)C4=CSCCO4)cc3)CC2C)c1 (stereo not given)	?	-5	/	18%	-5%
CCOC(=O)c1ccc(N2C(=O)c3n[nH]c(-c4ccco4)c3C2c2ccc([N+](=O)[O-])cc2)cc1 (stereo not given)	23µM*	-13	2	0%[10 µM]	-14%
CNc1nc(OC)nc(N(C#N)CN2C(=O)c3ccccc3S2(=O)=O)n1	23%	-7	-5	-26%	-20%
Cc1c(CC(=O)NCCCC(=O)O)c(=O)oc2cc3c(cc12)CCC(C)(C)O3	?	7	1	5µM*	7.1µM*
CCOC(=O)c1ccc(NC(=S)NCCc2ccc(OC)c(OC)c2)cc1	?	5	-4	10µM*	?
O=C(NCCc1ccc(F)cc1)c1cc2ccccc2oc1=O	3%	-14	/	-13%	5%
c1nnc(NC2=NCCC2)s1	18%	11	-3	-24%	3%
CC(C)n1nnnc1SCC(=O)N(C)C1CCS(=O)(=O)C1 (stereo not given)	13%	-14	/	/	/
CCCc1nnc(NC(=O)CCC(=O)NC2CCCC2)s1	23%	8	/	-11%	9%
O=C(CCCCn1c(=S)[nH]c2ccsc2c1=O)NCc1ccc2c(c1)OCO2	-8%	-4	3	14µM*	-21%
